CCHFV vOTU inh: blocks the CCHF virus ovarian tumor domain protease; actives 0.55% (n = 370,000); inhibition, % at 11.5 µM; CCHFV vOTU protease, Pep-AMC fluorescence; in the data active = inhibition above about 30%
BioA inh: BioA (M. tuberculosis) enzyme inhibition; AID 602481; purified M. tuberculosis BioA enzyme, plate reader; actives 0.096% (n = 360,000); inhibition, % at 9.99 µM; in the data active = inhibition above about 40%
Y pestis TopoI: Y. pestis Topo-I inhibition via cleavage products. Y. pestis Topo-I cleavage product accumulation, plate reader. activity, % at 10 µM. actives 0.064% (n = 360,000). AID 504884; in the data active = activity above about 50%, passing the limit was not always enough
Mtb bLac sens: beta-lactam sensitization of Mtb H37Rv | actives 0.27% (n = 330,000) | inhibition, % at 25 µM | AID 434955 | M. tuberculosis H37Rv growth with meropenem, percent inhibition; call rule not given here;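 also: growth measured after seven days incubation then overnight dye step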
RecA splice inh: inhibitors of M. tuberculosis RecA intein splicing; P9WHJ3; cell-free RecA intein splicing, fluorescence; inhibition, % (concentration not given with the values); actives 0.75% (n = 290,000); AID 2221; in the data active = inhibition above about 30%
BJeLR viability: BJeLR cell viability loss | BJeLR (HRASV12) viability, CellTiter-Glo ATP luminescence, 48 h | inhibition, % (concentration not given with the values) | actives 0.17% (n = 300,000) | AID 1554; in the data active = inhibition above about 50%
A number is an active result; i = inactive; nt = not tested or not shown; ! = repeats disagree. In the library only some 1.1% were active in any assay of this set; here they are far more common.

SMILES	CCHFV vOTU inh	BioA inh	Y pestis TopoI	Mtb bLac sens	RecA splice inh	BJeLR viability
C[C@@H]1CCCCO[C@@H](CN(C)C(=O)NC2CCCCC2)[C@@H](C)CN([C@@H](C)CO)C(=O)c2cc(NS(=O)(=O)c3cccs3)ccc2O1	nt	i	nt	nt	nt	nt
Cc1noc(C)c1COC(=O)CN(C)S(=O)(=O)c1ccc(Cl)cc1	i	i	i	i	i	i
CCNC(=S)NNC(=O)c1cc(-c2ccc(OCC)cc2)nc2ccccc12	i	nt	i	i	i	54
O=C(N/N=C/C(Cl)=C\c1ccccc1)c1cnccn1	i	45	i	i	i	i
O=c1n(Cc2ccc(Cl)cc2)c2sc3c(c2c2ncnn12)CCCC3	i	i	57	i	i	i
COc1cccc(CNC(=O)C[C@@H]2C=C[C@@H](NC(=O)C3CC3)[C@@H](CO)O2)c1	nt	i	nt	nt	nt	nt
CC(=O)O[C@@H]1C[C@H]2C(C)(C)C(=O)C=C[C@]2(C)[C@H]2CC[C@@]3(C)[C@H](c4ccoc4)OC(=O)[C@H]4O[C@]43[C@@]21C	i	i	i	i	42	i
Cc1ccccc1NC1=C(Cl)C(=O)OC1OC(=O)c1ccco1 (stereo unspecified)	i	i	i	i	43.4	i
Cc1nn(C(=O)CNS(=O)(=O)c2ccccc2)c(C)c1Sc1ccc(Cl)cc1	i	nt	i	i	32.0	i
C[C@@H](NC(=O)C[C@@H]1CC[C@@H](NC(=O)C2CC2)[C@H](CO)O1)c1ccccc1	nt	i	nt	nt	nt	nt
CCCCCCC(=O)Oc1cccc(C2=CC(=O)CC(C)(C)C2=O)c1	i	i	54.8	nt	nt	nt
Cc1ccc(/C=N/NC(=O)c2cc(-c3ccncc3)nc3ccccc23)o1	i	i	i	nt	i	59
CCN(CC)S(=O)(=O)c1cc(NC(=O)Cn2ncc(Cl)c(Cl)c2=O)ccc1C	i	nt	i	i	52	i
FC(F)(F)c1ccc(C2[C@H]3CN(Cc4cccnc4)[C@H](c4ccccc4)C34CC2(c2cccnc2)C4)cc1 (stereo partly specified)	i	i	i	i	40	i
C[C@H]1CN([C@@H](C)CO)C(=O)Cc2cc(NC(=O)c3ccncc3)ccc2O[C@@H]1CN(C)Cc1ccc2c(c1)OCO2	nt	i	nt	nt	nt	nt
Cc1ccc(C(=O)Sc2cccccc2=O)cc1	i	i	i	i	i	104
Cc1cc(C)c(S(=O)(=O)/N=C2/C=C(Sc3ncn[nH]3)C(=O)c3ccccc32)cc1C	118	nt	i	i	nt	nt
Cc1ccccc1Nc1nc(N)nc(CCl)n1	i	i	i	i	i	67
Cc1ccc2c(c1)C1C=CCC1C(C(=O)O)N2 (stereo unspecified)	nt	nt	nt	i	i	i
O=C(Cn1ncc(Cl)c(Cl)c1=O)Nc1ccc2c(c1)OCO2	i	i	i	i	nt	nt
CCCC(=O)Nc1ccc2c(c1)OC[C@H](C)N(C(=O)CC1CC1)C[C@@H](C)[C@H](OC)CN(C)C2=O	nt	i	nt	nt	nt	nt
C[C@H](CO)N1C[C@H](C)[C@@H](CN(C)S(=O)(=O)c2ccc(F)cc2)Oc2ncc(-c3ccncc3)cc2C1=O	nt	i	nt	nt	nt	nt
Cc1noc(C)c1S(=O)(=O)N(C)C[C@H]1Oc2ccc(NS(=O)(=O)c3cccs3)cc2C(=O)N([C@@H](C)CO)C[C@H]1C	nt	i	nt	nt	nt	nt
Cc1ccc(C)c(N2CCN(C(c3ccncc3)c3nnnn3Cc3ccccc3)CC2)c1 (stereo unspecified)	i	i	i	i	i	i
O=c1[nH]nc(Cc2ccc(-c3ccc(Cl)cc3)o2)c2ccccc12	i	i	68	i	i	i
SMILES	CCHFV vOTU inh	BioA inh	Y pestis TopoI	Mtb bLac sens	RecA splice inh	BJeLR viability
COc1cccc(NC2=C(Cl)C(=O)OC2OC(=O)c2ccco2)c1 (stereo unspecified)	i	nt	i	i	35.4	i
CC[C@@]1(O)C(=O)OCc2c1cc1n(c2=O)Cc2cc3c(CN(C)C)c(O)ccc3nc2-1	i	i	i	i	i	85.3
Cc1ccc(S(=O)(=O)NC(=O)c2ccc(-c3ccc(-c4ccccc4)cc3)o2)c(C)c1	nt	nt	nt	i	36	i
CC(=O)N1[C@@H]2c3ccc(-c4ccccc4)c(=O)n3C[C@@H]2[C@@H](CO)[C@@H]1C(=O)NC1CCC1	nt	i	nt	nt	nt	nt
O=C(CSc1ncnc2c1nnn2Cc1ccccc1F)NCC1CCCO1 (stereo unspecified)	i	i	i	i	50	i
CC(=O)c1c(C)oc2c1cc(O)c1ccccc12	i	nt	i	i	i	i
Cn1cc(C(=O)N/N=C/c2ccc([N+](=O)[O-])cc2)c2ccccc21	i	i	i	i	i	i
C[C@@H]1CN([C@@H](C)CO)C(=O)c2cc(NS(=O)(=O)c3ccccc3)ccc2O[C@@H](C)CCCCO[C@@H]1CN(C)Cc1ccc(C(F)(F)F)cc1	nt	i	nt	nt	nt	nt
C[C@H](CO)N1C[C@H](C)[C@H](CN(C)CC2CCCCC2)Oc2c(NS(=O)(=O)c3ccc(Cl)cc3)cccc2C1=O	nt	i	nt	nt	nt	nt
Clc1ccc(OCc2nn3c(C4CCCCC4)nnc3s2)cc1	i	i	54	i	i	i
CC(=O)C(=Cc1ccc(C(=O)O)cc1)C(C)=O	i	nt	i	i	i	i
Cc1onc(-c2c(Cl)cccc2Cl)c1C(=O)n1nnc2ccccc21	nt	nt	nt	i	37	i
CN(C)CCCNC(=O)[C@H]1[C@H](CO)[C@H]2Cn3c(ccc(-c4ccc(F)cc4)c3=O)[C@@H]1N2C	nt	i	nt	nt	nt	nt
COc1cccc(S(=O)(=O)N[C@H]2CC[C@@H](CCn3cc(-c4ccc(F)cc4)nn3)O[C@H]2CO)c1	nt	i	nt	nt	nt	nt
COc1ccc(-[n+]2c(-c3ccccc3)cc(-c3ccc(C)cc3)cc2-c2ccccc2)cc1	i	i	i	i	i	72
Cc1ccc(-c2nnc3n2N=C(c2ccccc2Br)CS3)cc1	i	i	59	i	i	i
COc1cc(/C=N\NC(=O)c2ccc(Cl)cc2)ccc1Oc1ccc([N+](=O)[O-])cn1	i	nt	i	i	i	i
Nc1ccc2nc(CN3CCOCC3)[nH]c2c1	i	i	i	i	42	i
COC(=O)c1ccc(NC2=C(Cl)C(=O)OC2OC(=O)c2ccccc2)cc1 (stereo unspecified)	i	i	i	i	30.4	i
CCOC(=O)COc1ccc2ccccc2c1/C=C/[N+](=O)[O-]	i	nt	i	i	i	i
Cc1cc(C)c2c(=O)n3c(nc2c1)C(Cc1ccc(O)cc1)NC(=O)c1cc2ccccc2cc1-3 (stereo unspecified)	i	i	59	nt	nt	nt
CC(C)C[C@H](N)c1nnc(SCC(=O)Nc2ccc(Br)cc2)o1	i	i	i	i	i	i
N#CCc1ccc(NC(=O)/C=C/c2ccc([N+](=O)[O-])o2)cc1	nt	i	i	nt	i	101
CSC1=NC(C(Cl)(Cl)Cl)N=C(c2ccc(C)cc2)N1 (stereo unspecified)	i	nt	i	i	i	56
CC1=NN(c2ccccc2)C(=O)/C1=C\c1ccc(Br)s1	i	nt	i	i	i	i
SMILES	CCHFV vOTU inh	BioA inh	Y pestis TopoI	Mtb bLac sens	RecA splice inh	BJeLR viability
Cc1ccc(N2C(=O)C(Cl)=C(NCCO)C2=O)c(C)c1	i	nt	i	i	33	i
CS(=O)(=O)c1ccc(-n2nnc3ccccc32)c([N+](=O)[O-])c1	i	i	i	i	i	i
CCCC#Cc1cnc2c(c1)C(=O)N([C@H](C)CO)C[C@H](C)[C@H](CN(C)C(=O)Nc1cc(F)ccc1F)O2	nt	i	nt	nt	nt	nt
CCOC(=O)c1c(CSC(=N)N)n(C)c2cc(Br)c(OC(C)=O)cc12	i	nt	i	i	i	i
Nc1nc(CCl)nc(Nc2ccc3ccccc3c2)n1	i	nt	i	nt	46	114
CN(C)c1ccc(C(=O)n2nnc3ccccc32)cc1	i	i	i	i	49	i
Nc1ccc(Oc2ncccn2)cc1	i	i	i	i	51.3	i

Screening data (PubChem BioAssay)
